# Out of some 15,000 sequences screened, about 620 (4.1%) were called active. Rule as the data show it: active = GI50 up to about 1.1 µM and inactive = higher. Only a sample is shown. Measured potencies and affinities stand elsewhere.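 Grown in 96-well plates, cells were treated for 48 hours with each compound at five concentrations. Insufficient inhibition: endpoint recorded as highest concentration tested. Here, GI50 denotes the concentration required for 50% inhibition of growth.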
# Tested on: M19-MEL
# Assay: NCI tumour cell line growth inhibition, 48 h
row,Substance,GI50 [nM]
1,"[Bis(aminomethyl)ethylmethylsilane]tetrachloroplatinum(IV), CHEMBL2146192",1520
2,"mu-(1,7-nanodiamine-N,N')bis-(cis-aminedichloroplatimum (II)), CHEMBL2146215",1360
3,"[Bis(aminomethyl)pentamethylenesilane]dichloropaltinum(II), CHEMBL2146202",5380
4,"[Bis(aminomethyl)tetramethylenesilane]dichloropaltinum(II), CHEMBL2146205",19300
5,"[Bis(aminomethyl)tetramethylenesilane]tetrachloropaltinum(IV), CHEMBL2146189",2830
6,"[Bis(aminomethyl)dimethylsilane]dichloroplatinum (II), CHEMBL2146201",15200
7,"cis-Bis[[(trimethylsilyl)methyl]amino]tetrachloroplatinum(IV), CHEMBL2146191",3370
8,"[Bis(aminomethyl)diethylsilane]tetrachloroplatinum(IV), CHEMBL2146203",2030
9,"[Bis(aminomethyl)pentamethylenesilane]tetrachloropaltinum(IV), CHEMBL2146204",2240
10,"[Bis(aminomethyl)dimethylsilane]tetrachloroplatinum(IV), CHEMBL2146190",3120

# Reference: ChEMBL document CHEMBL1201862, “PubChem BioAssay data set” (2004)
